Results: the supplement of paper PMC11732987, “Enantioselective OTUD7B fragment discovery through chemoproteomics screening and high-throughput optimisation” (Communications Chemistry, 2025)

Assays:
Experiment in all cases: log2 ratio of Biotin-Ahx-Ub-VS probe labelling (compound/DMSO); higher = less target engagement, active = hit call of the paper (q ≤ 0.05, log2 ratio ≤ -1)
Details in all cases: treatment time: 3 h
[1] = compound: CCC1N(CCc2sccc12)C(=O)CCl
In short: (§1)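 HEK293T lysate (495 µg per sample, in Tris/CHAPS/IGEPAL buffer with protease inhibitors) was treated in triplicate with compound at 50 or 200 µM or with DMSO for 3 h. It was then treated with Biotin-Ahx-Ub-VS (0.5 µM final) for 1 h. Labelled DUBs were NeutrAvidin-enriched, digested with LysC and trypsin, and run by diaPASEF LC-MS/MS. Median-normalised label-free quantities gave average log2 ratios compound/DMSO by unpaired t-test, using proteins with ≥2 unique peptides.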

[2] = compound: CN1c2ccccc2C(CS1(=O)=O)NC(=O)CCl
In short: as §1

[3] = compound: Cl.ClCC(=O)N1CCc2ncncc2C1
In short: as §1

[4] = compound: Cl.Cn1ncc2C(CCCc12)NC(=O)CCl
In short: as §1

[5] = compound: ClCC(=O)NC1CCOc2ccccc12
In short: as §1

[6] = compound: ClCC(=O)NC1CCCc2ccccc12
In short: (§2)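 The values are mean compound-versus-vehicle ratios derived by unpaired t-test. For 3 h, triplicate HEK293T lysate samples (495 µg each) were treated with compound at a series of concentrations or with vehicle, after which Biotin-Ahx-Ub-VS was added to 0.5 µM final for 1 h. Labelled deubiquitinases were enriched with NeutrAvidin, digested with LysC and trypsin, and analysed by diaPASEF LC-MS/MS. Ratios are log2 values from global-median-normalised Spectronaut label-free quantities, using proteins with two or more unique peptides.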

[7] = compound: ClCC(=O)N[C@@H]1CCCc2ccccc12
In short: as §2

[8] = compound: ClCC(=O)N[C@H]1CCCc2ccccc12
In short: as §2

[9] = compound: CCC1N(CCc2cc(OC)c(Cl)cc12)C(=O)CCl
In short: as §1

[10] = compound: CCCC1N(CCc2cc(OC)c(OC)cc12)C(=O)CCl
In short: as §1

[11] = compound: CN(Cc1cccc(Br)c1)C(=O)CCl
In short: as §1

[12] = compound: CN(Cc1cccc(OCc2ccccc2C)c1)C(=O)CCl
In short: as §1

[13] = compound: CN(Cc1ccccc1)C(=O)CCl
In short: as §1

[14] = compound: COc1ccc(CN(C)C(=O)CCl)cc1
In short: as §1

[15] = compound: COc1cccc(CN(CCCc2ccccc2)C(=O)CCl)c1
In short: as §1

[16] = compound: ClCC(=O)N1CCc2cc(Cl)c(Cl)cc2C1
In short: as §1

[17] = compound: ClCC(=O)N1CCc2nc(ncc2C1)-c1ccccc1
In short: as §1

[18] = compound: ClCC(=O)N1CCc2nocc2C1
In short: as §1

[19] = compound: ClCC(=O)N1CCc2scc(Br)c2C1
In short: as §1

[20] = compound: ClCC(=O)NC(C1CCCC1)c1cccs1
In short: as §1

Measured: log2 ratio of Biotin-Ahx-Ub-VS probe labelling

VCPIP1 (UniProt Q96JH7)
UniProt Q96JH7, sequence (Q96JH7 whole entry): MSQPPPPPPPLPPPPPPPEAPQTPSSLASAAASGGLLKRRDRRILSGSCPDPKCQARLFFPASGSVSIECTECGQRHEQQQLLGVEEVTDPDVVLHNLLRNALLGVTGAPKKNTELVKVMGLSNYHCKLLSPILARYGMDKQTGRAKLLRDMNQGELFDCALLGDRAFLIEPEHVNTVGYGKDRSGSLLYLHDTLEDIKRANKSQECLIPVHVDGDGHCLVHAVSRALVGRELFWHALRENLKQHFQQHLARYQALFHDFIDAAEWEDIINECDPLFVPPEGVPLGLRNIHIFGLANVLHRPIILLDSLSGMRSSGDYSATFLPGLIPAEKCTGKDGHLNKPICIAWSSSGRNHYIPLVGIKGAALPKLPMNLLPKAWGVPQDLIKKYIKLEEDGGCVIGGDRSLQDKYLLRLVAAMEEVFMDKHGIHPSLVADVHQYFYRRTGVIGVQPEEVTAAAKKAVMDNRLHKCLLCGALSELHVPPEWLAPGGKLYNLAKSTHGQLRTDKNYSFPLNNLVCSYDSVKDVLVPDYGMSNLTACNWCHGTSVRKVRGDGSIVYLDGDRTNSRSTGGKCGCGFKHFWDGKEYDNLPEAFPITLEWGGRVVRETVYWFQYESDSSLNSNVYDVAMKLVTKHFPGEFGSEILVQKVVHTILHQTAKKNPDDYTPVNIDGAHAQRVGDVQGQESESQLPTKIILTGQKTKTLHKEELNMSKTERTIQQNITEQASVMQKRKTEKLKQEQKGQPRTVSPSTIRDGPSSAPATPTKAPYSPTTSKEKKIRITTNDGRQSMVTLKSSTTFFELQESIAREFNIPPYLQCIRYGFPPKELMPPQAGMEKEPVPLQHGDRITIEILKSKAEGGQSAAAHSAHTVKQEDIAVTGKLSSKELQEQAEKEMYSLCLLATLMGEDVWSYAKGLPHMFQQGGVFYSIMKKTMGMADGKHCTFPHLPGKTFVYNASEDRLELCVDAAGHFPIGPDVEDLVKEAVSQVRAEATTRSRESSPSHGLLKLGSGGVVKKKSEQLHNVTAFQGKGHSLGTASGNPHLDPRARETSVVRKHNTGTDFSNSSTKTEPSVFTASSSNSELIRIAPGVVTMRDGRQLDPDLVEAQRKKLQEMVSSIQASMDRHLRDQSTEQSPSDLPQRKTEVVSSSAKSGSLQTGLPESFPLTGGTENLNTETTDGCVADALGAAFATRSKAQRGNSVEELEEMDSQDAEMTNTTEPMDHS
active: [2]; compound concentration: 200uM -1.25 | [6]; compound concentration: 200uM -1.18 | [7]; compound concentration: 200uM -1.11 | [12]; compound concentration: 200uM -1.2 | [15]; compound concentration: 200uM -1.11
inactive: [1]; compound concentration: 50uM -0.0812 | [1]; compound concentration: 200uM -0.216 | [2]; compound concentration: 50uM -0.772 | [3]; compound concentration: 50uM -0.0798 | [3]; compound concentration: 200uM -0.257 | [4]; compound concentration: 50uM -0.273 | [4]; compound concentration: 200uM -0.459 | [5]; compound concentration: 50uM -0.59 | [5]; compound concentration: 200uM -0.809 | [6]; compound concentration: 0.78uM -0.0601 | [6]; compound concentration: 1.56uM -0.043 | [6]; compound concentration: 3.13uM -0.312 | [6]; compound concentration: 6.25uM -0.126 | [6]; compound concentration: 12.5uM -0.217 | [6]; compound concentration: 25uM -0.282 | [6]; compound concentration: 50uM -0.514 | [6]; compound concentration: 100uM -0.706 | [7]; compound concentration: 0.78uM -0.284 | [7]; compound concentration: 1.56uM -0.221 | [7]; compound concentration: 3.13uM -0.211 | [7]; compound concentration: 6.25uM -0.266 | [7]; compound concentration: 12.5uM -0.486 | [7]; compound concentration: 25uM -0.463 | [7]; compound concentration: 50uM -0.588 | [7]; compound concentration: 100uM -0.763 | [8]; compound concentration: 0.78uM -0.0679 | [8]; compound concentration: 1.56uM -0.261 | [8]; compound concentration: 3.13uM -0.266 | [8]; compound concentration: 6.25uM -0.105 | [8]; compound concentration: 12.5uM -0.162 | [8]; compound concentration: 25uM -0.176 | [8]; compound concentration: 50uM -0.258 | [8]; compound concentration: 100uM -0.566 | [8]; compound concentration: 200uM -0.808 | [9]; compound concentration: 50uM -0.123 | [9]; compound concentration: 200uM -0.724 | [10]; compound concentration: 50uM -0.514 | [10]; compound concentration: 200uM -0.602 | [11]; compound concentration: 50uM -0.446 | [11]; compound concentration: 200uM -0.887 | [12]; compound concentration: 50uM -0.755 | [13]; compound concentration: 50uM -0.563 | [13]; compound concentration: 200uM -0.709 | [14]; compound concentration: 50uM -0.548 | [14]; compound concentration: 200uM -0.854 | [15]; compound concentration: 50uM -0.299 | [16]; compound concentration: 50uM -0.374 | [16]; compound concentration: 200uM -0.407 | [17]; compound concentration: 50uM -0.105 | [17]; compound concentration: 200uM -0.284 | [18]; compound concentration: 50uM -0.319 | [18]; compound concentration: 200uM -0.484 | [19]; compound concentration: 50uM -0.213 | [19]; compound concentration: 200uM -0.677 | [20]; compound concentration: 50uM -0.515 | [20]; compound concentration: 200uM -0.426
